Results reported in PubChem BioAssay (NCATS).
Records with an inconclusive call do not appear. Calls of active or inactive are those of the source. The call rests on the fitted dose curve; in most records, active means well fitted curve in the direction sought with a large enough effect; inconclusive means small, poorly fitted or top-dose-only effect, or another doubt; inactive means no such curve, though single readings can be large; an effect the other way counts as inactive or inconclusive.

Key:
[1] = qHTS for Inhibitors of Plasmodium falciparum (DD2) proliferation (AID 504314);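 further: parasite DNA measured by SYBR Green fluorescence after red cell lysis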
Method in brief: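 Normalization used 0.29 uM artemisinin as full inhibition and DMSO as baseline. Parasitized erythrocytes were exposed to compounds for 72 h (37C, 5% CO2), then lysed with saponin/Triton buffer containing SYBR Green I.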

[2] = qHTS for Inhibitors of Plasmodium falciparum (GB4) proliferation (AID 504315); further: nearly all actives have a fitted effect of over 50% in size
Method in brief: (§1)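 Parasite growth measured as SYBR Green DNA fluorescence (ex 485, em 535 nm) after overnight lysis following 72 h culture at 37 °C, 0.3% parasitemia, 2.5% hematocrit. Values normalized against DMSO and 0.29 uM artemisinin controls, with plate-stack correction.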

[3] = qHTS for Inhibitors of Plasmodium falciparum (7G8) proliferation (AID 504316); further: series mostly up to about 6.7 µM; nearly all actives have a fitted effect of over 65% in size
Method in brief: as §1

[4] = qHTS for Inhibitors of Plasmodium falciparum (HB3) proliferation (AID 504318); further: nearly all actives have a fitted effect of over 60% in size
Method in brief: as §1

[5] = qHTS for Inhibitors of Plasmodium falciparum (CP250) proliferation (AID 504320)
Method in brief: as §1

Measured: Potency

C[C@H]1Cc2c(COc3ccccc3)nc3c(c2CO1)CN(C(=O)NCCc1c[nH]c2ccccc12)CC3
inactive: [1] | [2] | [3] | [4] | [5]

Fc1ccccc1-c1nc(-c2ccccc2)oc1NC1CCCCC1
inactive: [1] | [2] | [3] | [4] | [5]

COCCN1C(=O)N[C@@H](c2ccccc2)[C@H](C(=O)OC)[C@H]1C
inactive: [1] | [2] | [3] | [4] | [5]

CCCCC1=CC2=CC(=O)C(C)(OC(=O)CC)C(=O)C2=CN1C1CCCCC1 (stereo not given)
inactive: [1] | [2] | [3] | [4] | [5]

CCCCc1nc2c(c3c1C[C@H](C)OC3)CN(C(=O)Nc1ccc(OC)cc1)CC2
inactive: [1] | [2] | [3] | [4] | [5]

COC(=O)N[C@H](C(C(=O)OC)=C(C)NCc1ccccc1)c1cccc(F)c1
inactive: [1] | [2] | [3] | [4] | [5]

CCN1C(=O)N[C@@H](c2cccc(F)c2)C(C(=O)OC)=C1C
inactive: [1] | [2] | [3] | [4] | [5]

C[C@H]1Cc2c(-c3ccccc3)nc3c(c2CO1)CN(C(=O)C1CC1)CC3
inactive: [1] | [2] | [3] | [4] | [5]

COC(=O)C1=C(C(=O)OC)[C@@H]2N(C)c3ccccc3[C@@]23C[C@@H](C(=O)OC)N(C(=O)C2CCC2)C3=N1
inactive: [1] | [2] | [3] | [4] | [5]
